Screens as filed in PubChem BioAssay.
LRH-1 inv ag: inverse agonists of human LRH-1 (NR5A2). 360,000 tested, 0.13% active. HEK293T StAR-luciferase reporter, LRH-1 transfected, 24 h. AID 602396. inhibition, % at 3.6 µM. O00482;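 active = inhibition above the mean inhibition of all tested compounds plus 3 SD, cut at about 73% in these data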;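 note: 0% = DMSO wells and 100% = reporter-only cells lacking LRH-1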
NR2F2 inh: inhibitors of human COUP-TFII (NR2F2); 370,000 tested, 0.7% active; HEK293T NGFI-A luciferase reporter, luminescence; inhibition, % at 8.6 µM;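 active = inhibition above a per-plate cutoff, mean inhibition of test wells between control levels plus 3 SD, cut at about 38% in these data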;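 note: cells cotransfected with COUP-TFII expression vector driving the NGFI-A reporter; 0% = median of COUP-TF2 test wells and 100% = reporter-only cells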
NCOA1 inh: human NCOA1 inhibition; HEK293 GAL4-SRC1 luciferase reporter, luminescence; AID 588354; 360,000 tested, 0.12% active; Q15788; inhibition, % at 3.6 µM;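 active = inhibition above the campaign mean plus 3 SD, with each screening campaign given its own cutoff, cut at about 60% in these data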;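 note: 0% = DMSO treated cells and 100% = gossypol at 36 µM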
GalR3 antagonist: antagonists of human GalR3; O60755; HEK293 GalR3-CNG cAMP membrane potential fluorescence; galR3 body fused to GalR1 C-terminus; inhibition, % at 3 µM; 360,000 tested, 0.44% active; AID 651719;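 active = inhibition above the screen-wide average plus 3 SD, cut at about 13% in these data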;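 note: forskolin and galanin both at EC90 stimulate the cells; cAMP rise reported by CNG channel membrane potential dye signal; 0% = forskolin plus galanin with DMSO and 100% = forskolin alone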
Target sequence (O60755 1-299 limits assumed): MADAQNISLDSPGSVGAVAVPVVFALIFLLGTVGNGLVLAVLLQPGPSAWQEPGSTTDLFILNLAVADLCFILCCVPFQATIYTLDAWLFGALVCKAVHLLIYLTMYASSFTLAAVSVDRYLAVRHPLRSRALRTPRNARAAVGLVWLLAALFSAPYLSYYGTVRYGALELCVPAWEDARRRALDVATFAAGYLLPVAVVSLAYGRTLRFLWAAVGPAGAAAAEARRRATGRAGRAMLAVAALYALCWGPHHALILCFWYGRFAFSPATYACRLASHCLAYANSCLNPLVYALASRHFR
SRC2 inh: human SRC2 (NCOA2) inhibition | AID 651957 | 370,000 tested, 0.17% active | inhibition, % at 9 µM | Q15596 | HEK293 GAL4-SRC2 luciferase reporter, luminescence;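 active = inhibition above the mean inhibition of all tested compounds plus 3 SD, set per campaign, cut at about 52% in these data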;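 note: 0% = DMSO treated cells and 100% = cells given Gossypol at 36 µM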
NCOA3 inh: inhibits human SRC3 coactivator; HEK293 GAL4-SRC3 luciferase reporter, luminescence; inhibition, % at 3.6 µM; 360,000 tested, 0.17% active; AID 588352;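 active = inhibition above a per-campaign cutoff, the mean of all compounds plus 3 SD, cut at about 60% in these data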;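 note: 0% = DMSO-treated cells and 100% = gossypol-treated cells at 36 µM; higher means less SRC3-driven luciferase light from the GAL4 reporter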
GalR3 antag conf: confirmation of human galanin receptor 3 antagonists | shares compounds with GalR3 antagonist | 1,600 tested, 59% active | inhibition, % at 3 µM | HEK293 GalR3 CNG cAMP biosensor, membrane potential fluorescence; galR3 fused to GalR1 carboxy tail; challenged with forskolin and galanin at EC90;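 active = inhibition above the primary screen's cutoff, the mean inhibition of all screened compounds plus 3 SD, cut at about 13% in these data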;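 note: 0% = forskolin plus galanin and 100% = forskolin alone with DMSO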
HEK-CNG parental: acts as nonspecific agonist in parental HEK-CNG cells; 1,600 tested, 10% active; AID 652268; activation, % at 3 µM; shares compounds with GalR3 antagonist; HEK293-CNG parental cells, cAMP membrane potential fluorescence; normalised: DMSO wells 0%, forskolin wells 100%; in the data active = activation above about 1.3%
Numbers without * were called inactive. Only some compounds are listed: those with a hit (about 1.1% of all), similar ones and a draw of the others.

How did Cc1ccc2nc(C)c3c(c2c1)OC(C(C)(Cl)Br)C3 (stereo not drawn) do in these assays?
LRH-1 inv ag: 5; NR2F2 inh: 16; NCOA1 inh: 10; GalR3 antagonist: -10; SRC2 inh: 20; NCOA3 inh: -6

What do the screens show for `COc1ccc(/C=C2\SC(=S)N(CCCC(=O)N3CCN(C)CC3)C2=O)cc1`?
LRH-1 inv ag: 16; NR2F2 inh: 24; NCOA1 inh: 20; GalR3 antagonist: -7; SRC2 inh: 36; NCOA3 inh: 12

What do the screens show for `CCn1c(COc2ccccc2)nnc1SCC(=O)Nc1ccc(S(=O)(=O)Nc2cc(C)nc(C)n2)cc1`?
NR2F2 inh: 0; SRC2 inh: 18

Results for Cc1ccc(/C=N\NC(=O)COc2ccc(C)cc2[N+](=O)[O-])cc1 ?
LRH-1 inv ag: -2; NR2F2 inh: 0; NCOA1 inh: -23; GalR3 antagonist: 13*; SRC2 inh: 15; NCOA3 inh: 1; GalR3 antag conf: 1; HEK-CNG parental: 0

Results for CCOC(=O)C1CCN(C(=O)Cc2cccc3ccccc23)CC1 ?
LRH-1 inv ag: -11; NR2F2 inh: -8; NCOA1 inh: -11; GalR3 antagonist: 16*; SRC2 inh: -5; NCOA3 inh: 16; GalR3 antag conf: 0; HEK-CNG parental: 0

Results for CCN(CC)c1ccc(/C=C(/C#N)C(=O)NC(C)C)o1 ?
LRH-1 inv ag: -11; NR2F2 inh: 8; NCOA1 inh: -27; GalR3 antagonist: 13*; SRC2 inh: 13; NCOA3 inh: -8; GalR3 antag conf: -2; HEK-CNG parental: 0

What do the screens show for `O=C(CCNC(=O)c1ccc([N+](=O)[O-])cc1)NCCc1ccc(Cl)cc1`?
LRH-1 inv ag: -8; NR2F2 inh: -5; NCOA1 inh: -3; GalR3 antagonist: -5; SRC2 inh: -18; NCOA3 inh: -1

Results for Cn1c(=O)cc(N2CCN(C(=O)c3ccco3)CC2)[nH]c1=O ?
LRH-1 inv ag: 6; NR2F2 inh: -9; NCOA1 inh: -9; SRC2 inh: -23; NCOA3 inh: -6

What do the screens show for `O=C(Cn1nc(-c2ccc(N3CCOCC3)c([N+](=O)[O-])c2)c2ccccc2c1=O)N1CCCCC1`?
LRH-1 inv ag: 10; NR2F2 inh: 12; NCOA1 inh: 0; GalR3 antagonist: 15*; SRC2 inh: -14; NCOA3 inh: -16; GalR3 antag conf: 60*; HEK-CNG parental: 0

How did COc1cc(/C=C/C2=NNC(=O)CC2)cc(OC)c1OC do in these assays?
LRH-1 inv ag: -6; NR2F2 inh: -26; NCOA1 inh: -16; GalR3 antagonist: 20*; SRC2 inh: -62; NCOA3 inh: 1; GalR3 antag conf: 16*; HEK-CNG parental: 0

Results for N=c1c2c(n(Cc3ccc([N+](=O)[O-])cc3)c3c1CCC3)CCCC2 ?
LRH-1 inv ag: 18; NR2F2 inh: 19; NCOA1 inh: 10; GalR3 antagonist: -3; SRC2 inh: 0; NCOA3 inh: 18

Results for COc1cc(/C=N\NC(=O)c2ccc(-c3ccccc3)cc2)cc(Br)c1O ?
LRH-1 inv ag: 9; NR2F2 inh: -17; NCOA1 inh: -13; GalR3 antagonist: 15*; SRC2 inh: 16; NCOA3 inh: -15; GalR3 antag conf: 41*; HEK-CNG parental: 0

What do the screens show for `Cc1nc(NC(=O)C(C)(C)C)sc1-c1nc(N)sc1-n1cc(-c2ccccc2)nn1`?
LRH-1 inv ag: -38; NR2F2 inh: 5; GalR3 antagonist: -6; SRC2 inh: -18

How did COc1ccc(CCNC(=O)c2cccnc2SC)cc1 do in these assays?
LRH-1 inv ag: -16; NR2F2 inh: -1; NCOA1 inh: 2; GalR3 antagonist: 13*; SRC2 inh: 14; NCOA3 inh: 8; GalR3 antag conf: 27*; HEK-CNG parental: 0

What do the screens show for `O=[N+]([O-])c1cnc2ccccc2c1Sc1ccccc1`?
NR2F2 inh: -4

Results for COc1cccc2c1C1COC3C4CC(C(=O)O)C(C(C2)N13)N4C (stereo not drawn) ?
LRH-1 inv ag: 88*; NR2F2 inh: -20; NCOA1 inh: 21; GalR3 antagonist: -4; SRC2 inh: 22; NCOA3 inh: 5

Results for CCCCc1ccc(NC(=O)c2ccc(N(C)S(C)(=O)=O)cc2)cc1 ?
LRH-1 inv ag: 26; NR2F2 inh: 35; NCOA1 inh: 28; GalR3 antagonist: 36*; SRC2 inh: -3; NCOA3 inh: 22; GalR3 antag conf: 115*; HEK-CNG parental: -1

How did CCCCCCCCN1C(=O)[C@@H](CC(=O)NCc2ccc(OC)c(OC)c2)C[C@@]2(C(=O)OC)C1=C[C@H](C(C)C)O[C@@H]2C1CC1 do in these assays?
NR2F2 inh: 16; SRC2 inh: 12

What do the screens show for `CC1CCN(CCCNC(=O)c2cn(C)c3ccc(S(=O)(=O)N4CCCC4)cc3c2=O)CC1`?
LRH-1 inv ag: 8; NR2F2 inh: -19; NCOA1 inh: -170; GalR3 antagonist: 15*; SRC2 inh: -19; NCOA3 inh: 3; GalR3 antag conf: 8; HEK-CNG parental: 0

How did CCCn1nc(C(=O)NNC(=O)CCCOc2ccc(C)cc2)c2ccccc2c1=O do in these assays?
LRH-1 inv ag: 21; NR2F2 inh: 10; NCOA1 inh: 3; GalR3 antagonist: 86*; SRC2 inh: 2; NCOA3 inh: -9; GalR3 antag conf: 90*; HEK-CNG parental: 1

What do the screens show for `COc1cc2c(cc1OC)-c1cc(Nc3cccc(C)c3)nc(=O)n1CC2`?
LRH-1 inv ag: -15; NR2F2 inh: -82; NCOA1 inh: 3; GalR3 antagonist: 53*; SRC2 inh: -23; NCOA3 inh: -25; GalR3 antag conf: 59*; HEK-CNG parental: 1

What do the screens show for `O=C(NCCc1ccccc1F)c1ccc(Sc2ccccc2Cl)c([N+](=O)[O-])c1`?
NR2F2 inh: -3; SRC2 inh: -3

How did Cc1nc(N2CCOCC2)c2c(C)c(C(=O)Nc3ccccc3Cl)sc2n1 do in these assays?
LRH-1 inv ag: -8; NR2F2 inh: 15; NCOA1 inh: 10; GalR3 antagonist: 2; SRC2 inh: -8; NCOA3 inh: 9

How did CCCCCCCCCC(=O)N/N=C(\C)c1cccnc1 do in these assays?
LRH-1 inv ag: 1; NR2F2 inh: -8; NCOA1 inh: 2; GalR3 antagonist: 14*; SRC2 inh: -24; NCOA3 inh: -5; GalR3 antag conf: 0; HEK-CNG parental: 0
